The text below walks through data of PubChem BioAssay (NCI).

About 83,000 compounds went through this panel and 20% of them were active in at least one assay; those are over-represented in the sample as a whole.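 Percent growth is the endpoint: 0 to 100 indicates growth inhibition (40 means 60% inhibition), 0 means no net growth, and negative values indicate cell death.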 Activity calls are given as the source filed them. How the source made its calls: active means growth percent below 10; inactive means the rest.

The subject of the first test is SF-539 CNS. Nature of the test: NCI-60 one-dose screen, 48 h (100 = growth as untreated, 0 = no growth, -100 = all killed). As to conditions: 10 µM unless noted.
`COc1cccc(-c2nn(C(C)(C)C)cc2-c2ccnc(NCCCNS(=O)(=O)c3ccc(C)cc3)c2)c1`: the growth is 115% (inactive). For the molecule `COc1ccc(-c2nc3ccc(-c4nc5ccc(N6CCN(c7ccc(F)cc7)CC6)cc5[nH]4)cc3[nH]2)cc1OC`, the growth is 68.2% (inactive). For `O=C1NC(=S)NC(=O)C1CC(=O)n1c(-c2ccccc2)nc2ccccc21`, the growth was 94.1% (inactive). As for `CSc1nc(NCCN2CCOCC2)c(C#N)c(-c2cccc([N+](=O)[O-])c2)n1`, the growth was 90.3% (inactive). For the molecule `N#Cc1c(-c2ccc(Cl)cc2)nc(N=Nc2c(O)[nH]c3ccc(Cl)cc23)nc1N1CCOCC1`, the growth was 97.8% (inactive). `Cc1ccc(NS(=O)(=O)c2ccc(-c3cnc(C4CC4)o3)cc2)cc1C`: the growth was -13.6% (active). As to `Oc1ccccc1-c1nnc(CNc2ccc(Cl)cc2)o1`, the growth is 26.7% (inactive).

The next test has as its system UACC-257 melanoma. The description is as above. As to conditions: 10 µM unless noted.
`N#C/C(=C\c1ccc(-c2ccc(Cl)c(Cl)c2)o1)c1nc(-c2ccco2)cs1`: the growth was 118% (inactive).

Take `CC(C)C1=C[C@@]23CC[C@@H]4[C@](C)(CCC[C@@]4(C)C(=O)N4CCCNCC4)[C@H]2C[C@@H]1[C@H]1C(=O)CCC(=O)[C@H]13`: the growth is 106% (inactive).

In the case of `COc1ccc(CCNc2nc(SC)nc(-c3cccc([N+](=O)[O-])c3)c2C#N)cc1OC`, the growth is 89.7% (inactive). As to `Cc1cc(NS(=O)(=O)c2ccc(-c3cnc(C4CC4)o3)cc2)ccc1Cl`, the growth was 45% (inactive). Turning to `COc1ccc(-c2cc(C(=O)N=Nc3c(O)[nH]c4ccc(Br)cc34)no2)cc1`, the growth was 112% (inactive). Consider `CCCOc1cc2ccccc2cc1C(=O)Nc1nc(NC)c2c(ccc3nccc32)[nH]1`, for which the growth is -75.4% (active). As to `CCCCN(CCCC)CCCn1c(-c2ccccc2)ccc1-c1ccccc1`, the growth is 90.1% (inactive).

In the case of `Cc1nc2ccccc2n1C(=O)C[C@@H]1NC(=S)NC1=O`, the growth was 86.9% (inactive). On to `N#CCCN=Nc1c(O)[nH]c2ccc([N+](=O)[O-])cc12`, for which the growth is 119% (inactive). As for `Cc1cc(N2CCOCC2)nc(NCc2cc(Nc3ccnc4cc(Cl)ccc34)ccc2F)n1`, the growth is -68.3% (active). Consider `Nc1n[nH]c2ccc([C@@H]3Nc4cc5c(cc4[C@H]4C6CCC(C6)[C@@H]34)C(=O)NC5)cc12` (stereo not given in full), for which the growth was 76.7% (inactive). On the same count and under the same terms, the figure for `c1ccc(-c2c(-c3ccccc3)[n+](Cc3ccc4ccccc4c3)c(-c3ccc(-c4nc5ccccc5s4)cc3)n2Cc2ccc3ccccc3c2)cc1` is -87.5% (active); for `C=CC(=O)Nc1cccc(-c2nc(SC)nc(NCc3ccccc3)c2C#N)c1` it is 64.9% (inactive). Same read-out and setting: the figure for `CCCOc1ccc2nc(NC(=O)OC)[nH]c2c1` is 47.3% (inactive); for `COc1cccc(/C=C2\Oc3cc(OCCN4CCCC4)ccc3C2=O)c1` it is 111% (inactive). For the molecule `COc1ccc(/C=C2\Oc3cc(OCCCCN4CCCC4)ccc3C2=O)cc1`, the growth is 96.9% (inactive). Same read-out and setting: the figure for `COc1cccc(-c2nn(C(C)(C)C)cc2-c2ccnc(NCCCNS(=O)(=O)c3cccc4ccccc34)c2)c1` is 110% (inactive); for `COc1cccc(-c2nc3sccn3c2-c2ccnc(NCCCNS(=O)(=O)c3c(Cl)cccc3Cl)c2)c1` it is 95.2% (inactive). As for `O=C1c2cc3c(cc2-c2c1c1cc(F)c(F)cc1c(=O)n2CCCn1ccnc1)OCO3`, the growth is -28.9% (active). Take `O=C(/C=C/c1cccc(Cl)c1)c1ccc(O)c(CN2CCN(c3cc4c(cc3F)c(=O)c(C(=O)O)cn4C3CC3)CC2)c1`: the growth was 80.5% (inactive). Still for that read-out and setting: the figure for `CCCn1c(=O)[nH]c(N)c([C@H]2c3ccccc3Oc3[nH]c(=O)n(CCC)c(=O)c32)c1=O` is 76.3% (inactive); for `N#CCCN=Nc1c(O)[nH]c2ccc(F)cc12` it is 118% (inactive). Consider `COc1ccc(-c2n[nH]nc2-c2csc3ccccc23)cc1OC`, for which the growth was 40.1% (inactive). On to `COc1cc(/C=C/c2cc(O)c3cc(C(C)=O)c(=O)oc3c2)cc2c1O[C@]1(C)CC[C@@H](O)C(C)(C)[C@H]1C2`, for which the growth is 36.5% (inactive). Consider `O=C(N=Nc1c(O)[nH]c2ccc(Br)cc12)c1cc(-c2ccccc2)on1`, for which the growth is 110% (inactive). Regarding `CSc1nc(NCc2ccccc2)c(C#N)c(-c2cccc([N+](=O)[O-])c2)n1`, the growth was 109% (inactive).

As for `O=S(=O)(Nc1ccc(Cl)c(F)c1)c1ccc(-c2cnc(C3CC3)o2)cc1`, the growth is 52.9% (inactive).

In the case of `CC1(C)CC[C@]2(C(=O)Nc3ccccn3)CC[C@]3(C)C(=CC[C@@H]4[C@@]5(C)C/C(=C/c6cccnc6)C(=O)C(C)(C)[C@@H]5CC[C@]43C)[C@H]2C1`, the growth is 26.2% (inactive). For `O=S(=O)(Nc1ccc(Br)c(Cl)c1)c1ccc(-c2cnc(C3CC3)o2)cc1`, the growth was 55.5% (inactive). On to `C=C(C)[C@@H]1CC[C@]2(C(N)=O)CC[C@]3(C)[C@H](CC[C@@H]4[C@@]5(C)C/C(=C/c6ccco6)C(=O)C(C)(C)[C@@H]5CC[C@]43C)[C@@H]12`, for which the growth was 97.8% (inactive).

On to `Cc1nc2c3c(-c4ccccc4)c(-c4ccccc4)oc3ncn2n1`, for which the growth was 106% (inactive).

On to `COc1cccc(-c2nn(C(C)(C)C)cc2-c2ccnc(NCCCNS(=O)(=O)c3ccc(C)cc3)c2)c1`, for which the growth is 111% (inactive).

On to `COc1ccc(-c2nc3ccc(-c4nc5ccc(N6CCN(c7ccc(F)cc7)CC6)cc5[nH]4)cc3[nH]2)cc1OC`, for which the growth is 104% (inactive). With `O=C1NC(=S)NC(=O)C1CC(=O)n1c(-c2ccccc2)nc2ccccc21`, the growth is 111% (inactive).

With `CSc1nc(NCCN2CCOCC2)c(C#N)c(-c2cccc([N+](=O)[O-])c2)n1`, the growth is 98.2% (inactive). On to `N#Cc1c(-c2ccc(Cl)cc2)nc(N=Nc2c(O)[nH]c3ccc(Cl)cc23)nc1N1CCOCC1`, for which the growth was 107% (inactive).

Consider `Cc1ccc(NS(=O)(=O)c2ccc(-c3cnc(C4CC4)o3)cc2)cc1C`, for which the growth was 49.8% (inactive). Regarding `Oc1ccccc1-c1nnc(CNc2ccc(Cl)cc2)o1`, the growth is 12.4% (inactive).
